Inconclusive results are not listed. Active and inactive are the calls of the source. How the source made its calls, unless noted: active means hit-call score of the fitted dose curve at least 0.9, where 1 is the maximum; inactive means score below 0.9.
What was measured:
[1] = read-out: Monokine induced gamma interferon (MIG), CXCL9 (gene 4283); assay: BSK_3C_MIG: BioMAP Diversity Plus: 3C Assay for Monokine induced gamma interferon (MIG) Biomarker Activity (AID 2283021); details: primary human endothelial cells (HUVEC); actives raise or lower the signal;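 on AC50: MIG protein level measured by immunoassay in the treated endothelial cultures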
In short: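 After 24 h of treatment, human umbilical vein endothelial cultures (3C system) had their MIG biomarker level determined by ELISA, with DMSO serving as negative control.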

[2] = target: human Vitamin D Receptor (VDR), VDR (gene 7421) (UniProt P11473); assay: ATG_VDR_TRANS: Attagene TRANS-FACTORIAL HepG2 Assay for human Vitamin D Receptor (VDR) (AID 2283022; active means hit-call score of the fitted dose curve at least 0.9, where 1 is the maximum)
Sequence of human Vitamin D Receptor (VDR), VDR (gene 7421) (P11473 whole entry, looked up, the tested form may be a part): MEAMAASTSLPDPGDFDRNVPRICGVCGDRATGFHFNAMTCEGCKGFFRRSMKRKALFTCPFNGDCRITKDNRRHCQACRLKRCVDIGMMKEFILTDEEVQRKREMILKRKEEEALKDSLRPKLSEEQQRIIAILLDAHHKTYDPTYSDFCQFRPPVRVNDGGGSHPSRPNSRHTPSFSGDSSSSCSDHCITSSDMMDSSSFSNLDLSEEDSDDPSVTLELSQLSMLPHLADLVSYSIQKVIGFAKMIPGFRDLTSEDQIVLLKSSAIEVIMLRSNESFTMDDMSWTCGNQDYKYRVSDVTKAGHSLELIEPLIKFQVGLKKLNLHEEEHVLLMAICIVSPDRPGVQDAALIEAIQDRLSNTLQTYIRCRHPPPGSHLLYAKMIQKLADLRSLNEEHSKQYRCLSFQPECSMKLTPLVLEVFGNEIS
In short: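 HepG2 cells were transiently transfected with multiple GAL4-UAS reporter units, so signal reflects exogenous chimeric receptor-Gal4 activity. After 24 h compound exposure, reporter mRNA was measured by RT-PCR, fluorescent labelling and capillary electrophoresis, fitted for gain of signal versus DMSO.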

[3] = BSK_3C_SRB: Viability Assessment in the BioMAP Diversity Plus: 3C Assay (AID 2283023); details: primary human endothelial cells (HUVEC);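 further: fitted both ways against DMSO so a hit may be signal rise or drop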
In short: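 Primary human umbilical vein endothelial cells in the 3C system were read 24 h after compound dosing. Total protein was stained with 0.1% sulforhodamine B after 10% TCA fixation and read at 560 nm, with bidirectional fitting against DMSO as baseline.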

[4] = BSK_3C_Vis: BioMAP Diversity Plus: 3C Assay for Morphology Visualization (AID 2283025); details: primary human endothelial cells (HUVEC);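 further: fitted both ways so gain or loss versus DMSO counts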;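 on AC50: light microscopy image of cell morphology used as background control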
In short: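 Endothelial cells from human umbilical vein were treated with test chemicals for 24 h and inspected by light microscopy for changes in cell conformation.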

[5] = read-out: Pselectin, SELP (gene 6403); assay: BSK_4H_Pselectin: BioMAP Diversity Plus: 4H Assay for Pselectin Biomarker Activity (AID 2283026); details: primary human endothelial cells (HUVEC); actives raise or lower the signal
In short: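 Human vascular endothelium from umbilical vein; P-selectin measured by ELISA at 24 h post-dose, with cytotoxicity checked by sulforhodamine B total-protein staining in parallel cultures (0.1% SRB after 10% TCA fixation, read at 560 nm).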

[6] = BSK_4H_SRB: Viability Assessment in the BioMAP Diversity Plus: 4H Assay (AID 2283027); details: primary human endothelial cells (HUVEC);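 further: cells exposed to compound for 24 h before staining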;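 on AC50: curves fitted both ways versus DMSO so AC50 may be loss or gain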
In short: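 Human umbilical vein endothelial cells were dosed with chemical and, after 24 h, fixed with 10% TCA, stained with 0.1% sulforhodamine B, and read at 560 nm to give total protein as a cytotoxicity measure. Bidirectional fitting relative to DMSO control.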

[7] = BSK_BE3C_SRB: Viability Assessment in the BioMAP Diversity Plus: BE3C Assay (AID 2283028); details: primary human bronchial epithelial cells;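 on AC50: fitted both ways so AC50 may mark signal gain or loss versus DMSO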
In short: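 Human primary bronchial epithelial cells were exposed to test chemicals for 24 h. Total protein in parallel cultures was then measured by staining with 0.1% sulforhodamine B after 10% TCA fixation, with absorbance read at 560 nm. Activity was fitted bidirectionally against DMSO.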

[8] = read-out: Thrombomodulin, THBD (gene 7056); assay: BSK_3C_Thrombomodulin: BioMAP Diversity Plus: 3C Assay for Thrombomodulin Biomarker Activity (AID 2283029); details: primary human endothelial cells (HUVEC); actives raise or lower the signal
In short: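 Thrombomodulin ELISA, human primary HUVEC, 24 h post-dose; data fitted in both directions relative to DMSO.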

[9] = read-out: Urokinase-type plasminogen activator receptor (uPAR), PLAUR (gene 5329); assay: BSK_4H_uPAR: BioMAP Diversity Plus: 4H Assay for Urokinase-type plasminogen activator receptor (uPAR) Biomarker Activity (AID 2283030); details: primary human endothelial cells (HUVEC); actives raise or lower the signal
In short: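 Primary human umbilical vein endothelial cells were exposed to chemical for 24 h before cell-surface uPAR was quantified by ELISA. Activity was fitted bidirectionally against the DMSO negative control baseline.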

[10] = read-out: Vascular endothelial growth factor receptor 2 (Homo sapiens) (UniProt P35968); assay: BSK_4H_VEGFRII: BioMAP Diversity Plus: 4H Assay for Vascular endothelial growth factor receptor 2 (VEGFR2) Biomarker Activity (AID 2283031); details: primary human endothelial cells (HUVEC); actives raise or lower the signal;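 on AC50: cell-surface VEGFR2 protein level quantified by ELISA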
In short: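 Primary human umbilical vein endothelial cells in the BioMAP 4H system were dosed with test chemical, and 24 h later VEGFRII was measured by ELISA. Activity was fitted bidirectionally against DMSO as negative control and baseline.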

[11] = read-out: Human Leukocyte Antigen - DR isotype (HLADR), HLA-DRA (gene 3122); assay: BSK_BE3C_HLADR: BioMAP Diversity Plus: BE3C Assay for Human Leukocyte Antigen - DR isotype (HLADR) Biomarker Activity (AID 2283032); details: primary human bronchial epithelial cells; actives raise or lower the signal
In short: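 Signal came from an ELISA for HLA-DR in human bronchial epithelial primary cells harvested 24 h after treatment; gain- and loss-of-signal fitting used DMSO controls as reference.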

[12] = read-out: Interferon-gamma inducible Protein 10 (IP10), CXCL10 (gene 3627); assay: BSK_BE3C_IP10: BioMAP Diversity Plus: BE3C Assay for Interferon-gamma inducible Protein 10 (IP10) Biomarker Activity (AID 2283034); details: primary human bronchial epithelial cells; actives raise or lower the signal
In short: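 Using primary human bronchial epithelial cultures, the assay captures IP-10 by ELISA one day (24 h) after exposure. Parallel SRB staining of total protein flags overt cytotoxicity. Fits run bidirectionally relative to DMSO.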

[13] = read-out: Monokine induced gamma interferon (MIG), CXCL9 (gene 4283); assay: BSK_BE3C_MIG: BioMAP Diversity Plus: BE3C Assay for Monokine induced gamma interferon (MIG) Biomarker Activity (AID 2283035); details: primary human bronchial epithelial cells; actives raise or lower the signal
In short: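 ELISA read-out of MIG in human lung bronchial epithelial primary cultures, 24 h post-dosing. Bidirectional curve fit vs DMSO baseline.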

[14] = read-out: Transforming growth factor beta 1 (TGFb1), TGFB1 (gene 7040); assay: BSK_BE3C_TGFb1: BioMAP Diversity Plus: BE3C Assay for Transforming growth factor beta 1 (TGFb1) Biomarker Activity (AID 2283036); details: primary human bronchial epithelial cells; actives raise or lower the signal
In short: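 In this human primary bronchial epithelial system, an ELISA quantified TGF-b1 one day after dosing. Endpoint changes in either direction were fitted relative to DMSO.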

[15] = read-out: Plasminogen activator inhibitor-1 (PAI1), SERPINE1 (gene 5054); assay: BSK_BE3C_PAI1: BioMAP Diversity Plus: BE3C Assay for Plasminogen activator inhibitor-1 (PAI1) Biomarker Activity (AID 2283037); details: primary human bronchial epithelial cells; actives raise or lower the signal
In short: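 PAI-1 biomarker levels in treated human bronchial epithelial cells are determined by ELISA at 24 h. Both increases and decreases relative to DMSO are fitted.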

[16] = read-out: urokinase plasminogen activator (uPA), PLAU (gene 5328); assay: BSK_BE3C_uPA: BioMAP Diversity Plus: BE3C Assay for urokinase plasminogen activator (uPA) Biomarker Activity (AID 2283038); details: primary human bronchial epithelial cells; actives raise or lower the signal
In short: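 Human primary bronchial epithelial cells were exposed to chemical for 24 h, then uPA levels were measured by ELISA. Responses were fitted bidirectionally against DMSO as negative control and baseline. Parallel SRB staining of total protein gauged overt cytotoxicity.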

[17] = read-out: Urokinase-type plasminogen activator receptor (uPAR), PLAUR (gene 5329); assay: BSK_BE3C_uPAR: BioMAP Diversity Plus: BE3C Assay for Urokinase-type plasminogen activator receptor (uPAR) Biomarker Activity (AID 2283039); details: primary human bronchial epithelial cells; actives raise or lower the signal
In short: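 A uPAR ELISA serves as the readout, taken 24 h after treating primary human bronchial epithelial cells. Responses in either direction are fitted against DMSO, which defines baseline activity.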

[18] = read-out: Interleukin-6 (IL6), IL6 (gene 3569); assay: BSK_CASM3C_IL6: BioMAP Diversity Plus: CASM3C Assay for Interleukin-6 (IL6) Biomarker Activity for (AID 2283040); details: primary human coronary artery smooth muscle cells; actives raise or lower the signal
[19] = read-out: Matrix Metallopeptidase 1 (MMP1), MMP1 (gene 4312); assay: BSK_BE3C_MMP1: BioMAP Diversity Plus: BE3C Assay for Matrix Metallopeptidase 1 (MMP1) Biomarker Activity (AID 2283024); details: primary human bronchial epithelial cells; actives raise or lower the signal
In short: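 Dose cells, wait 24 h, run MMP1 ELISA; cells are human bronchial epithelial primaries. Both increases and decreases relative to DMSO counted.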

[20] = read-out: Vascular cell adhesion molecule 1 (VCAM1), VCAM1 (gene 7412); assay: BSK_4H_VCAM1: BioMAP Diversity Plus: 4H Assay for Vascular cell adhesion molecule 1 (VCAM1) Biomarker Activity (AID 2283033); details: primary human endothelial cells (HUVEC); actives raise or lower the signal
In short: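 Endpoint derived from bidirectional fitting against DMSO controls of VCAM-1 ELISA signal in umbilical vein endothelial cells sampled at 24 h following treatment.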

Measured: AC50

COP(=S)(OC)Oc1ccc([N+](=O)[O-])c(C)c1
active: [3] 16.5 µM | [4] 39 µM | [11] 20 µM
inactive: [1] | [2] | [5] | [6] | [7] | [8] | [9] | [10] | [12] | [13] | [14] | [15] | [16] | [17] | [18]

CCCCOCN(C(=O)CCl)c1c(CC)cccc1CC
active: [1] 32.9 µM | [3] 28.5 µM | [19] 33.2 µM | [4] 29.4 µM | [5] 21.9 µM | [6] 28.2 µM | [7] 31.1 µM | [8] 8.66 µM | [9] 38.8 µM | [10] 31.1 µM | [11] 29.8 µM | [20] 28.9 µM | [12] 35.5 µM | [13] 36.5 µM | [14] 31.9 µM | [15] 30.7 µM | [16] 31.4 µM | [17] 32.2 µM | [18] 4.92 µM

CCN(CC)c1nc(C)cc(OP(=S)(OC)OC)n1
inactive: [1] | [2] | [4] | [5] | [6] | [7] | [8] | [9] | [10] | [20] | [12] | [13] | [14] | [15] | [16] | [17] | [18]
active: [3] 29.4 µM | [19] 20 µM | [11] 20 µM

COC(=O)c1c(C(F)F)nc(C(F)(F)F)c(C2=NCCS2)c1CC(C)C
active: [3] 33.3 µM | [6] 36.5 µM | [9] 33.9 µM | [11] 3.97 µM | [12] 17.7 µM | [15] 3.97 µM
inactive: [1] | [2] | [4] | [5] | [7] | [8] | [10] | [13] | [14] | [16] | [17] | [18]

CNC(=O)N(C)c1nnc(C(C)(C)C)s1
inactive: [1] | [2] | [3] | [19] | [4] | [5] | [6] | [7] | [8] | [9] | [10] | [11] | [12] | [13] | [14] | [15] | [17] | [18]

COCc1cnc(C2=NC(C)(C(C)C)C(=O)N2)c(C(=O)O)c1 (centres undefined)
inactive: [1] | [2] | [3] | [4] | [5] | [6] | [7] | [8] | [9] | [10] | [11] | [20] | [12] | [13] | [14] | [15] | [17] | [18]

CCOc1nc(C(Cl)(Cl)Cl)ns1
inactive: [1] | [2] | [3] | [19] | [4] | [5] | [6] | [7] | [8] | [9] | [11] | [20] | [12] | [13] | [14] | [15] | [17] | [18]

CC1(C)CCC(=Cc2ccc(Cl)cc2)C1(O)Cn1cncn1 (centres undefined)
inactive: [1] | [2] | [3] | [4] | [5] | [7] | [8] | [9] | [10] | [11] | [20] | [12] | [13] | [14] | [15] | [16] | [17] | [18]
active: [6] 0.803 µM

COCC(=O)N(c1c(C)cccc1C)C(C)C(=O)OC (centres undefined)
inactive: [1] | [3] | [19] | [4] | [5] | [6] | [7] | [8] | [9] | [10] | [11] | [20] | [12] | [13] | [14] | [15] | [17] | [18]

CC(C)(C)C(=O)C(Oc1ccc(Cl)cc1)n1cncn1 (centres undefined)
inactive: [1] | [3] | [19] | [4] | [5] | [6] | [7] | [8] | [9] | [10] | [11] | [20] | [12] | [13] | [14] | [15] | [17] | [18]

CCSC(=O)N1CCCCCC1
inactive: [1] | [3] | [19] | [4] | [5] | [6] | [7] | [8] | [9] | [10] | [11] | [12] | [13] | [14] | [15] | [16] | [17] | [18]

N#CN=C1SCCN1Cc1ccc(Cl)nc1
inactive: [1] | [3] | [19] | [4] | [5] | [6] | [7] | [8] | [9] | [10] | [11] | [20] | [12] | [13] | [14] | [15] | [17] | [18]

OC(c1ccc(Cl)cc1)(c1ccc(Cl)cc1)C(Cl)(Cl)Cl
inactive: [2] | [17] | [18]
active: [1] 30.3 µM | [3] 21.2 µM | [19] 34.1 µM | [4] 16.3 µM | [5] 17.3 µM | [6] 28.6 µM | [7] 12.9 µM | [8] 0.258 µM | [9] 31.4 µM | [10] 20 µM | [11] 11.5 µM | [20] 28.3 µM | [12] 12.2 µM | [13] 14.5 µM | [14] 31.2 µM | [15] 13.9 µM

Reference: PubChem BioAssay (EPA / NIEHS)
